Assay outcomes: PubChem, National Center for Advancing Translational Sciences (NCATS)
Most compounds without a hit are left out; they make up all but 2% or so of the library.
TR SRC2 fluor cs: Total Fluorescence Counterscreen for Inhibitors of the Interaction of Thyroid Hormone Receptor and Steroid Receptor Coregulator 2 | hit rate 0.29% among 280,000 | TRb/SRC2 Texas Red total fluorescence interference | Potency, µM (top dose mostly 106 µM), for inactives: at the highest dose fluorescence change, negative = quenching | AID 1479, 2009; active = well fitted curve in either direction with a large enough effect; inconclusive = small, poorly fitted or top-dose-only effect; note: potency is the fitted concentration of half-maximal effect; % is set by controls: 0 for no effect and ±100 for the full control effect
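Human TRβ ligand-binding domain (0.6 uM) and Texas Red SRC2 peptide (20 nM) in Tris buffer with 1 uM T3 and 5% DMSO were incubated with pinned compound for 5 hr at ambient temperature. Total fluorescence was computed as S + 2P (555/632 nm).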
FBPA coupling cs: qHTS Assay for Inhibitors of Fructose-1,6-bisphosphate Aldolase from Giardia Lamblia: Coupling assay counterscreen; coupling enzyme system counterscreen, AmpLite Red fluorescence; activity change, negative = inhibition, % at 58.2 µM, hits read low; hit rate 0.67% among 290,000; AID 2472, 2010; in the data active = activity change below about -30%; note: % is set by controls: 0 for no effect and ±100 for the full control effect
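Fluorescence at 525 nm excitation and 598 nm emission measured inhibition of the coupled detection system without aldolase. Compounds (at 57.5 uM final) were preincubated 10 min at room temperature with coupling enzyme reagent before a 20 min substrate/AmpLite Red step.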
HttQ103 aggreg: qHTS Multiplex Assay to Identify Dual Action Probes in a Cell Model of Huntington: Aggregate Formation (GFP); PC12 HttQ103-GFP aggregates, Acumen cytometry, 40 h; Potency, µM (series often up to 46.1 µM), for inactives: at the highest dose activity change, negative = inhibition, usual class: inhibitors; hit rate 1.1% among 220,000; AID 1688, 2009; note: potency is the fitted concentration of half-maximal effect; % is set by controls: 0 for no effect and ±100 for the full control effect; nearly all actives have a fitted effect of over 60% in size
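PC12 cells with ecdysone-inducible HTT exon1 Q103-GFP, induced by 100 nM tebufenozide, given compounds in a concentration series. GFP aggregates (1–25 um, 6 SD above background) counted in lysates by laser-scanning cytometry, 488 nm excitation.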
TRb-SRC2 inh: qHTS for Inhibitors of the Interaction of Thyroid Hormone Receptor and Steroid Receptor Coregulator 2. Thyroid hormone receptor beta (Homo sapiens), P10828. TRbeta-SRC2 peptide binding, fluorescence polarization; receptor liganded with 1 µM T3. Potency, µM (top dose mostly 106 µM), for the others: top-dose activity change, negative = inhibition, most hits filed as inhibitors. hit rate 0.065% among 280,000. AID 1469, 2008;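 note: potency is the fitted concentration of half-maximal effect; plate controls were bound peptide for no effect and peptide without receptor for full effect; nearly all actives have a fitted effect of over 50% in size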
Target sequence (P10828 whole entry, looked up): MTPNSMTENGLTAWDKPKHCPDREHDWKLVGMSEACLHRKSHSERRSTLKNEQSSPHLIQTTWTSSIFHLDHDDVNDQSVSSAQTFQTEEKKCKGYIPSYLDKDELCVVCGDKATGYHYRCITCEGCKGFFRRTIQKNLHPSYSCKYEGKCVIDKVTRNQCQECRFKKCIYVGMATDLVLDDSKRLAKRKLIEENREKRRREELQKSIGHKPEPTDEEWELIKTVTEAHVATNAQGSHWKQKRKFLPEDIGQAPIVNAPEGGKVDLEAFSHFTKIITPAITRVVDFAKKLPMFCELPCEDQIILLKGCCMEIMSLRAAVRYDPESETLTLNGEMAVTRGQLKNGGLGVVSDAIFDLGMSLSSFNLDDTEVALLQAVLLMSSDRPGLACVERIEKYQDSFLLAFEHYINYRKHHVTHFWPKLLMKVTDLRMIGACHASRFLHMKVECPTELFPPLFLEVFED
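Quantitative HTS by FP: 0.6 uM TRb LBD, 20 nM labeled SRC2 20-mer, 1 uM T3, 5% DMSO; 5 hr ambient incubation; % activity per concentration and potencies from concentration series.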
JMJD2E inh: qHTS Assay for Inhibitors of Human Jumonji Domain Containing 2E (JMJD2E) | Lysine-specific demethylase 4E (Homo sapiens), B2RXH2 | JMJD2E catalytic domain, FDH-coupled NADH fluorescence (FDH is formaldehyde dehydrogenase) | Potency, µM (doses to about 57.1 µM), inactives show at the highest dose activity change, negative = inhibition, actives largely listed as inhibitors | hit rate 1.6% among 230,000 | AID 2147, 2009; active = well fitted inhibition curve with a large enough effect, not every such curve was filed as active; inconclusive = small, poorly fitted or top-dose-only effect, or another doubt; inactive = no such curve, though single readings can be large or run the other way;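 note: potency is the fitted concentration of half-maximal effect; 0% = wells with enzyme and -100% = buffer wells without enzyme; nearly all actives have a fitted effect of over 50% in size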
Target sequence (B2RXH2 1-337 limits assumed): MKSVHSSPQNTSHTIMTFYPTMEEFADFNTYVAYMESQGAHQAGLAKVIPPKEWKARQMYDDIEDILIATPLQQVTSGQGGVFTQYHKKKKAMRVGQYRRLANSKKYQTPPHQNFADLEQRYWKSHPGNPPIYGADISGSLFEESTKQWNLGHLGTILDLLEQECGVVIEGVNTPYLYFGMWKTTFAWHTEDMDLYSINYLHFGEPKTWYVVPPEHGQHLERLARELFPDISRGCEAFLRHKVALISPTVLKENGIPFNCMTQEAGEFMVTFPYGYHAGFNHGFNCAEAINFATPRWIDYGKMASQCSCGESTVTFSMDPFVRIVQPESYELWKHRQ
HTT ATP protect: qHTS Multiplex Assay to Identify Dual Action Probes in a Cell Model of Huntington: Cytoprotection (ATP). PC12 HTT-Q103 induced, cytoprotection, ATP luminescence, 40 h. hit rate 0.14% among 230,000. Potency, µM (highest dose often 56.4 µM), for the others: cytoprotection (ATP increase), hits mostly activators. AID 1471, 2008; note: potency is the fitted concentration of half-maximal effect; % of control where 0% means no effect; nearly all actives have a fitted effect of over 45% in size
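PC12 cells stably carrying ecdysone-inducible Htt exon 1 (Q103)–GFP were induced with 100 nM tebufenozide (final) alongside library compounds in a dose series. Cytoprotection was scored as retained ATP by ATPlite luminescence.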
The depositor's hits bear a star; ? = inconclusive; . = not tested or not shown; ! = repeats disagree; [ ] = another dose, or the depositor's remark. Unless noted, calls come from the whole dose curve; as a rule, active = well fitted curve in the direction sought with a large enough effect; inconclusive = small, poorly fitted or top-dose-only effect, or another doubt; inactive = no such curve, though single readings can be large; an effect the other way counts as inactive or inconclusive.

SMILES	TR SRC2 fluor cs	FBPA coupling cs	HttQ103 aggreg	TRb-SRC2 inh	JMJD2E inh	HTT ATP protect
COc1ccccc1Nc1n[nH]c(=S)s1	-2.7%	-0.4	11.7%	1.2%	20µM*	-49.5%
Cc1ccc(C(=O)Nc2cc(C(C)C)c(O)c(C(C)C)c2)cc1	-9.9%	-1.1	10µM*	-4.5%	0.1%	.
Cc1cccc(C)c1OCC(O)CNC(C)C (centres undefined)	4.5%	-2.7	24.9%	1.6%	-1.4%	-6.4%[10 µM]
O=C1C=CC(=O)c2c1ccc1c2ccc2ccccc21	-5.2%[53 µM]	-28.1	.	1.1%[53 µM]	3.5%[25.5 µM]	-0.5%[40.3 µM]
CN(c1ccccc1)S(=O)(=O)c1cccc(C(=O)NCCc2ccc(O)c(O)c2)c1	-7.7%	-8.2	?	-5.2%	14.1µM*	15.5%
Cc1[nH]n(-c2ccccc2)c(=O)c1/C=N/NC(=O)c1cccc([N+](=O)[O-])c1	-0.8%	-4.8	5.62µM*	-3.0%	4.3%	-64.0%[10 µM]
CC(=O)OC[C@@H]1O[C@H](C/C=N\O[C@@H]2O[C@H](COC(C)=O)[C@@H](OC(C)=O)[C@H](OC(C)=O)[C@H]2OC(C)=O)C=C[C@@H]1OC(C)=O	-23.7%[11.2 µM]	2.6	.	5.7%[11.2 µM]	.	?
CO[Si](CCCNCCN)(OC)OC	0.2%[201 µM]	.	.	-1.9%[201 µM]	.	.
COc1ccc2c(c1O)C(=O)c1ccccc1C2=O	0.5%	5.9	-6.2%[9.22 µM]	2.6%	0.5%	-15.9%[10 µM]
CCC1(c2ccc(OC)cc2)NC(=O)N(C)C1=O (centres undefined)	4.7%	0.8	.	-5.5%	.	.
Cc1cccnc1NCc1ccc(O)c2ncccc12	0.1%	3.4	-32.4%	-6.6%	17.8µM*	-46.5%
CCCc1nn2c(=O)cc(COC(=O)c3ccc(NC(=O)CCc4ccccc4)cc3)nc2s1	-1.2%	.	.	-4.7%	.	.
O=c1[nH]c(S)nc2sc3c(c12)CCCC3	-1.9%	8.8	?	1.8%	?	3.9%
CC(C)(C)/C(COc1ccccc1[N+](=O)[O-])=N/O	-5.4%	-17.5	8.1%	-4.1%	-1.4%	-11.4%
CCCCOC(=O)c1ccc(NC(=O)c2cc3c(=O)n4cccc(C)c4nc3s2)cc1	9.9%	.	.	5.4%	.	.
O=C(O)c1cc(=O)c2cc(Cl)ccc2[nH]1	2.2%	6.7	.	4.9%	.	.
Cc1ccc(C)c(CSc2nc3ccncc3n2CC(=O)Nc2ccc(N(C)C)cc2)c1	0.8%	.	.	0.5%	.	.
CC1(CC(=O)N/N=C/c2cc(Br)c(O)cc2O)OCCO1	-2.0%	0.4	-26.0%	1.1%	25.1µM*	13.2%
COc1ccc(/C=N/NC(=O)c2cc(O)c(O)c(O)c2)cc1Cn1cc([N+](=O)[O-])cn1	-8.5%	-24.5	9.7%	16.8%	2.24µM*	-52.0%
C[n+]1cccc2ccc3c(c21)OC(N)=C(C#N)C3c1ccccc1 (centres undefined)	0.6%	-19.4	?	3.4%	15.8µM*	-12.6%[10 µM]
COCCOCCOCCOC	-2.0%[201 µM]	.	.	8.3%[201 µM]	.	.
O=C(Nc1ccc(Oc2ccccc2)cc1)C1CCN(c2c3c(nc4ncnn24)CCC3)CC1	2.0%	0.6	8.91µM*	1.7%	-6.6%	-65.7%
CCCCCC1CCC(=O)O1 (centres undefined)	-4.0%[201 µM]	.	.	7.0%[201 µM]	.	.
CN(C)c1cc[n+](CC(=O)c2ccc(-c3ccccc3)cc2)cc1	-2.0%	1.7	15.8µM*	4.7%	0.8%	-77.3%
C(=N\n1cnnc1)/c1ccc(OCc2ccccc2)cc1	0.7%	6.5	0.3%	1.5%	?	-21.8%
SMILES	TR SRC2 fluor cs	FBPA coupling cs	HttQ103 aggreg	TRb-SRC2 inh	JMJD2E inh	HTT ATP protect
CCc1c(C)sc2c1CCN(C(=O)Nc1cc(Cl)c(OC)cc1OC)C2c1ccccc1 (centres undefined)	-1.3%	.	.	-0.4%	.	.
COc1cc2c(cc1OC)C(c1ccc(-c3ccc(Cl)cc3Cl)o1)=NCC2	0.7%	0.4	14.1µM*	1.7%	-2.2%	-103.5%
CC(=O)N(C)c1ccc(NC(=S)Nc2cccc3ccccc23)cc1	-1.4%	-35.5*	-0.6%	5.2%	?	3.4%[10 µM]
CC(=O)N1CCN(c2ccc(Oc3ncnc4sccc34)cc2)CC1	2.2%	1.1	17.8µM*	-2.6%	6.5%	27.3%[10 µM]
CCCCCCCCCCCCCO	-1.3%[201 µM]	.	.	4.3%[201 µM]	.	.
CN1C[C@@H](C(=O)N[C@]2(C)O[C@]3(O)[C@H]4CCCN4C(=O)[C@H](Cc4ccccc4)N3C2=O)C[C@H]2c3cccc4[nH]cc(c34)C[C@@H]21	.	.	.	.	.	-19.3%[1.9 µM]
CCCCN(CC)CCCNC(=O)Nc1sc2nc3n(c(=O)c2c1C)CCC(C)CC3 (centres undefined)	5.7%	.	.	3.3%	.	.
CCCCCCCCCCCC1=C(O)C(=O)C=C(O)C1=O	-3.9%	14.6	.	-8.5%	20µM*!	?
Brc1cc(Oc2cc(Br)c(Br)c(Br)c2Br)c(Br)c(Br)c1Br	1.2%[201 µM]	.	.	-3.7%[201 µM]	.	3.8%
CCc1ccc2c(O)c3c(cc2c1C(=O)OC)C(=O)c1c(O)ccc(O)c1C3=O	18.8%	-16.8	.	8.9%	2.82µM*	-71.3%
Cc1cc(N2CCCCC2)nc2ccc(NC(=O)/C=C/c3ccc(OCCC(C)C)cc3)cc12	0.3%	.	.	-3.4%	.	.
CC(C)OC(=O)CC(=O)CSc1nc2c(c(-c3cccs3)c1C#N)CCC2	-16.5%	4.7	11.2µM*	4.8%	?	-4.5%[1.9 µM]
CCOC(=O)c1sc(NC(=O)CSc2n[nH]c(-c3ccncc3)n2)c(C#N)c1C	1.9%	4.4	7.08µM*	6.3%	?	-90.8%[10 µM]
CCOC(=O)c1c(C)oc2c1c(C(c1ccccc1)N1CCOCC1)c(O)c1ccccc12 (centres undefined)	1.5%	-42.0*	2.1%	4.6%	10.4%	4.1%
Oc1ccc(/C=N/Nc2nc(-c3cccnc3)nc3ccccc23)c(O)c1	-16.5%	-4.7	-18.7%[9.22 µM]	9.0%	22.4µM*	1.2%[10 µM]
